Experimental findings from the supplement of paper PMC13380429 are described below.

One test deals with Vero E6 infected with SARS-CoV-2. Put plainly: morphology score (similarity to uninfected cells); higher = more like uninfected cells. The conditions noted are these: 24 h.
`CCc1cnn2c(NCc3ccc[n+]([O-])c3)cc(N3CCCC[C@H]3CCO)nc12` [dinaciclib] (0.833333 µM) gave a morphology score of -0.154.

Compound `C[N+](C)(C)CCOP(=O)(O)OC[C@H](O)CO` [choline-alfoscerate] (10 µM) came in with a morphology score of 0.0475.

`Oc1cccc(-c2nc(N3CCOCC3)c3oc4ncccc4c3n2)c1` (10 µM): the morphology score was -0.0667.

The compound `CC(C)=CCC/C(C)=C/CC/C(C)=C/C=C/C(C)=C/C(=O)O` [peretinoin] (10 µM) returned a morphology score of -0.00242.

In turn, `COc1ccc(Cc2cnc(N)nc2N)cc1OC` [diaveridine] (10 µM) gave a morphology score of 0.191.

Take `O=C(O[C@H]1C[C@H]2CC[C@@H](C1)[N+]21CCCC1)C(O)(c1ccccc1)c1ccccc1` [trospium] (10 µM): the morphology score came to 0.0583.

For the next test the test system is unchanged. Put plainly: SARS-CoV-2 infection rate relative to infected DMSO; higher = more infection, active = 60 or less. Particulars: 24 h.
On to `NC1(c2ccc(-c3nc4ccn5c(=O)[nH]nc5c4cc3-c3ccccc3)cc2)CCC1` (0.833333 µM), for which the SARS-CoV-2 infection rate was 106% (inactive).

On to `O=c1cc(N2CCNCC2)oc2c(-c3ccccc3)cccc12` (10 µM), for which the SARS-CoV-2 infection rate is 101% (inactive).

As to `COc1ncc(-c2ccc3nccc(-c4ccnnc4)c3c2)cc1NS(=O)(=O)c1ccc(F)cc1F` (0.833333 µM), the SARS-CoV-2 infection rate is 110% (inactive).

Consider `Nc1ccc(S(=O)(=O)Nc2ccccn2)cc1` [sulfapyridine] (10 µM), for which the SARS-CoV-2 infection rate is 102% (inactive).

Take `CCCCN1CCCCC1C(=O)Nc1c(C)cccc1C` (stereo unspecified) [bupivacaine] (10 µM): the SARS-CoV-2 infection rate is 110% (inactive).

On to `CC(C)NCC(O)COc1cccc2[nH]c3ccccc3c12` (stereo unspecified) [carazolol] (10 µM), for which the SARS-CoV-2 infection rate is 91.5% (inactive).

As for `Nc1ncnc2c1ncn2C1CCCO1` (stereo unspecified) (10 µM), the SARS-CoV-2 infection rate is 103% (inactive).

In the case of `NS(=O)(=O)c1cc(-c2nnn[nH]2)c(NCc2cccs2)cc1Cl` [azosemide] (10 µM), the SARS-CoV-2 infection rate was 98.5% (inactive).

For `CC(C)(C)NCc1cc(Nc2ccnc3cc(Cl)ccc23)c2c(c1O)CCCC2` [naphthoquine-phosphate] (10 µM), the SARS-CoV-2 infection rate is 109% (inactive).

Consider `Nc1ccn([C@@H]2CS[C@H](CO)O2)c(=O)n1` [lamivudine] (10 µM), for which the SARS-CoV-2 infection rate is 102% (inactive).

Regarding `COc1cc2c(cc1OC)-c1c(C)c3ccc(OC)c(OC)c3c[n+]1CC2` [dehydrocorydaline] (10 µM), the SARS-CoV-2 infection rate was 104% (inactive).

Consider `C=C1CC[C@H](O)C/C1=C/C=C1\CCC[C@]2(C)[C@@H]([C@H](C)CCCC(C)(C)O)CC[C@@H]12` [calcifediol] (10 µM), for which the SARS-CoV-2 infection rate is 115% (inactive).

For the compound `Nc1nc(N)c2nc(-c3cccc(O)c3)cnc2n1` (10 µM), the SARS-CoV-2 infection rate was 101% (inactive).

In the case of `CC1=C(/C=C/C(C)=C/C=C/C(C)=C/CO)C(C)(C)CCC1` [retinol] (10 µM), the SARS-CoV-2 infection rate was 110% (inactive).

With `O=C(c1ccc2nccnc2c1)N1CCCCC1` [ampalex] (10 µM), the SARS-CoV-2 infection rate is 104% (inactive).

Turning to `CNCCCCOc1ccccc1Cc1ccccc1` [bifemelane] (10 µM), the SARS-CoV-2 infection rate is 65% (inactive).

As for `CN(C(=O)CN1C(=O)COc2cc(Cl)c(Cl)cc21)[C@@H](CN1CCCC1)c1ccc(-c2cccc(C(N)=O)c2)cc1` (0.833333 µM), the SARS-CoV-2 infection rate was 104% (inactive).

Consider `O=C(Nc1ccc(Cl)cc1)Nc1cccc(-c2cccc(N3CCCC3)n2)c1` (10 µM), for which the SARS-CoV-2 infection rate is 92.5% (inactive).

For the compound `CC(=O)Nc1c(I)c(C(=O)O)c(I)c(N(C)C(C)=O)c1I` [metrizoic-acid] (10 µM), the SARS-CoV-2 infection rate is 108% (inactive).

`C[C@H]1C[C@H]2[C@@H]3CCC4=CC(=O)C=C[C@]4(C)[C@H]3C(=O)C[C@]2(C)[C@@]1(O)C(=O)CO` [Betapar (Meprednisone)] (10 µM): the SARS-CoV-2 infection rate was 108% (inactive).

For `Nc1ncc2c(n1)CC(c1ccco1)CC2=O` (stereo unspecified) (10 µM), the SARS-CoV-2 infection rate is 99% (inactive).

With `CN1CCN(c2cc3c(cc2F)c(=O)c(C(=O)O)cn3-c2ccc(F)cc2)CC1` [difloxacin] (10 µM), the SARS-CoV-2 infection rate is 99.5% (inactive).

Take `CN(C(=O)/C=C/c1ccoc1)[C@@H]1CC[C@@]2(O)[C@H]3Cc4ccc(O)c5c4[C@@]2(CCN3CC2CC2)[C@H]1O5` [nalfurafine] (10 µM): the SARS-CoV-2 infection rate is 108% (inactive).

For the compound `CC(C)(C)c1cc(/C=C(\C#N)C(N)=S)cc(C(C)(C)C)c1O` [tyrphostin-AG-879] (0.833333 µM), the SARS-CoV-2 infection rate is 102% (inactive).

As for `CN[C@@H](C)C(=O)N[C@H](C(=O)N1CCC[C@H]1C(=O)N[C@H]1c2ccccc2C[C@H]1OCC#CC#CCO[C@@H]1Cc2ccccc2[C@@H]1NC(=O)[C@@H]1CCCN1C(=O)[C@@H](NC(=O)[C@H](C)NC)C1CCCCC1)C1CCCCC1` (10 µM), the SARS-CoV-2 infection rate was 112% (inactive).
